Data on 39 targets can be found in the supplement of paper PMC10849652.

The full data set covers some 8,800 targets. This sample favours those with a hit. About 0.5% of all pairs of compound and target were hits. Values without a mark were called inactive.

UniProt Q8N7R7, sequence (Q8N7R7 whole entry, looked up): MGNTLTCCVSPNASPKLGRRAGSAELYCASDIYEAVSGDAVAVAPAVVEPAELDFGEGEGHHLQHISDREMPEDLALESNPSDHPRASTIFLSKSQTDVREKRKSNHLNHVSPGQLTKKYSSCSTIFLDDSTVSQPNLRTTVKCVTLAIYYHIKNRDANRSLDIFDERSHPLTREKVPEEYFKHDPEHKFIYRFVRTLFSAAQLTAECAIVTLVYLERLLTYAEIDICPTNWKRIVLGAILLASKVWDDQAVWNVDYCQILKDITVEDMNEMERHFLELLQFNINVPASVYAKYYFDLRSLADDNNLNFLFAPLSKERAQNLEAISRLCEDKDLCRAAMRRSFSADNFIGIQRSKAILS
UniProt O95260, sequence (O95260 whole entry, looked up): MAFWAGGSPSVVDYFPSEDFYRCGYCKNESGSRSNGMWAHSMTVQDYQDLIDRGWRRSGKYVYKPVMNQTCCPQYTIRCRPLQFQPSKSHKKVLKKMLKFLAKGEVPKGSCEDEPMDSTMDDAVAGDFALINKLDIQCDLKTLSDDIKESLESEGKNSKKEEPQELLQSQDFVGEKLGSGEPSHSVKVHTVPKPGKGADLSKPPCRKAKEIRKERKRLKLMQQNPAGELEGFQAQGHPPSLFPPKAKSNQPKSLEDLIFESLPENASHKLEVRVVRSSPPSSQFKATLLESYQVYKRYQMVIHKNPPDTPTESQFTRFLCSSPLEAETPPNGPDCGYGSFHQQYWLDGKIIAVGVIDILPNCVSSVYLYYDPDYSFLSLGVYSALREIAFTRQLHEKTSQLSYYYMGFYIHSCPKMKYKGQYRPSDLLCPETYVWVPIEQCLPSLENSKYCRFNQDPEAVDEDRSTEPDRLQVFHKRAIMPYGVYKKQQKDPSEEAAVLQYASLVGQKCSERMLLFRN
UniProt Q14004, sequence (Q14004 whole entry, looked up): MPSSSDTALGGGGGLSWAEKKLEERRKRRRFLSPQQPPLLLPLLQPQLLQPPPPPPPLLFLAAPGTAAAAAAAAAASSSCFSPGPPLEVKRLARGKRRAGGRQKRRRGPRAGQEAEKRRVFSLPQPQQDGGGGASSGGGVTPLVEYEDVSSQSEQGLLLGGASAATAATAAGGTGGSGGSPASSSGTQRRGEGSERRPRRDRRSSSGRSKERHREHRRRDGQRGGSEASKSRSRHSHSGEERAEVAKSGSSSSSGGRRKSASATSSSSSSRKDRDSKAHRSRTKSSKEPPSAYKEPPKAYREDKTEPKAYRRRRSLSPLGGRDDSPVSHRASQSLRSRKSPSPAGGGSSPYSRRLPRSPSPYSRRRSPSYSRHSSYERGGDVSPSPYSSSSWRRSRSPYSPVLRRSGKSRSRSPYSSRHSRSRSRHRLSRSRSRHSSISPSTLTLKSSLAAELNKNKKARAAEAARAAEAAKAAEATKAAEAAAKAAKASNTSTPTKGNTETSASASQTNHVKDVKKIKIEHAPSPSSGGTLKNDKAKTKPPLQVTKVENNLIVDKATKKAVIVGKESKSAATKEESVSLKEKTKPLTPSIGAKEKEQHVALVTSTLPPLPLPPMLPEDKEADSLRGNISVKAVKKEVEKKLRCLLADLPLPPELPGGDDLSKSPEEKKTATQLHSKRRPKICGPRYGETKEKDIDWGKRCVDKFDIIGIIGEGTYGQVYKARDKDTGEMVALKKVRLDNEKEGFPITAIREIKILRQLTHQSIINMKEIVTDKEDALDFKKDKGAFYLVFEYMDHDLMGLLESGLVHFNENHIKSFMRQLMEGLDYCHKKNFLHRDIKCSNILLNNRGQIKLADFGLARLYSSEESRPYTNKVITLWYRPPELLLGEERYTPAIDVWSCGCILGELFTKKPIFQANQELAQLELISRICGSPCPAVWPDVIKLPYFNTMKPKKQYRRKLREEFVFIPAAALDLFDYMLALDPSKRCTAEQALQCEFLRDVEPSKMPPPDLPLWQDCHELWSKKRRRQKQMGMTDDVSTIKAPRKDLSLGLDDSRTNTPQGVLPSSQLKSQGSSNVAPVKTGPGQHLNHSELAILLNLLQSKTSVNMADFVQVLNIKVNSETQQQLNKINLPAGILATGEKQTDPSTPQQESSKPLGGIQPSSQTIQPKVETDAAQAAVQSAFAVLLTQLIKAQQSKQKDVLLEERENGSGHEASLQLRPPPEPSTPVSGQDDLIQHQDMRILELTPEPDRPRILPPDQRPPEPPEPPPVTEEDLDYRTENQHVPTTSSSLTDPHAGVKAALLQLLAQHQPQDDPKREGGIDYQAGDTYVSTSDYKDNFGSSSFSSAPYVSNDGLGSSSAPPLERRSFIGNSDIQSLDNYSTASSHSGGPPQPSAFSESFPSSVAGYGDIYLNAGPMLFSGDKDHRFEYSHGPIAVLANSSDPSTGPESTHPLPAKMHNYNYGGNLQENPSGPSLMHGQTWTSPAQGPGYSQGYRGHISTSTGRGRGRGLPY
UniProt P22676, sequence (P22676 whole entry, looked up): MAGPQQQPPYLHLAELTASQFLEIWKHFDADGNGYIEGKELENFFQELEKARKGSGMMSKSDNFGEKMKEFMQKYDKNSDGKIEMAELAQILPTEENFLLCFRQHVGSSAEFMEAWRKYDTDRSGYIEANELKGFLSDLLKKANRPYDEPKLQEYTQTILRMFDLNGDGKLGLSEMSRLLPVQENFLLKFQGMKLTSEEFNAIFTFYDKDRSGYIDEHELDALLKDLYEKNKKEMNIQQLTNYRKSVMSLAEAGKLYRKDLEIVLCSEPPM
UniProt O95352, sequence (O95352 whole entry, looked up): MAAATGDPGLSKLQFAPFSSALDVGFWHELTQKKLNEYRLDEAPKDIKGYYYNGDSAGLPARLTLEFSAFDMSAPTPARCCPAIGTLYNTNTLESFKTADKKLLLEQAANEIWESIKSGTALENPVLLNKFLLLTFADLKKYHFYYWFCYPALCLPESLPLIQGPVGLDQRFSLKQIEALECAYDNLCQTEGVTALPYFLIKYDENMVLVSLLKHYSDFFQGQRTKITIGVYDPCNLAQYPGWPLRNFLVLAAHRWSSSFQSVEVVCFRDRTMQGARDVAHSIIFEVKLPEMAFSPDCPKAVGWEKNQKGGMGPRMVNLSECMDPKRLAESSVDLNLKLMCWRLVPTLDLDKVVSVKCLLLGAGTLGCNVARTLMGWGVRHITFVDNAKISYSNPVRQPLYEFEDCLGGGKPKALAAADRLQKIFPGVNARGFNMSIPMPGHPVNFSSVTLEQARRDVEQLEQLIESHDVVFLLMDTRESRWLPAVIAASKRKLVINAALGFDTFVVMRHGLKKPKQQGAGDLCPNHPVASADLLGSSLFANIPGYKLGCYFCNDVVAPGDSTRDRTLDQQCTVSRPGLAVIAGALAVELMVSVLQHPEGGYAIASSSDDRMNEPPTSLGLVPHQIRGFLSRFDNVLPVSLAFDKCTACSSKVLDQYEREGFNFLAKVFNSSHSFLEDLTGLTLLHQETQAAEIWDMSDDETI
UniProt Q86WA6, sequence (Q86WA6 whole entry, looked up): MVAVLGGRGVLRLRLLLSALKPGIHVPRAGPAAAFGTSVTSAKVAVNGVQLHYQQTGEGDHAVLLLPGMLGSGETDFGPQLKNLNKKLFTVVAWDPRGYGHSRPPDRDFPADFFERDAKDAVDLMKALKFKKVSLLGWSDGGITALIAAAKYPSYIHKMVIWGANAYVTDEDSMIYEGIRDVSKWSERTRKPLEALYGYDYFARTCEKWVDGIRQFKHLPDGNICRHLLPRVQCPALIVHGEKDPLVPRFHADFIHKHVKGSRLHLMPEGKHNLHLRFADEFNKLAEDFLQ
UniProt P23634, sequence (P23634 whole entry, looked up): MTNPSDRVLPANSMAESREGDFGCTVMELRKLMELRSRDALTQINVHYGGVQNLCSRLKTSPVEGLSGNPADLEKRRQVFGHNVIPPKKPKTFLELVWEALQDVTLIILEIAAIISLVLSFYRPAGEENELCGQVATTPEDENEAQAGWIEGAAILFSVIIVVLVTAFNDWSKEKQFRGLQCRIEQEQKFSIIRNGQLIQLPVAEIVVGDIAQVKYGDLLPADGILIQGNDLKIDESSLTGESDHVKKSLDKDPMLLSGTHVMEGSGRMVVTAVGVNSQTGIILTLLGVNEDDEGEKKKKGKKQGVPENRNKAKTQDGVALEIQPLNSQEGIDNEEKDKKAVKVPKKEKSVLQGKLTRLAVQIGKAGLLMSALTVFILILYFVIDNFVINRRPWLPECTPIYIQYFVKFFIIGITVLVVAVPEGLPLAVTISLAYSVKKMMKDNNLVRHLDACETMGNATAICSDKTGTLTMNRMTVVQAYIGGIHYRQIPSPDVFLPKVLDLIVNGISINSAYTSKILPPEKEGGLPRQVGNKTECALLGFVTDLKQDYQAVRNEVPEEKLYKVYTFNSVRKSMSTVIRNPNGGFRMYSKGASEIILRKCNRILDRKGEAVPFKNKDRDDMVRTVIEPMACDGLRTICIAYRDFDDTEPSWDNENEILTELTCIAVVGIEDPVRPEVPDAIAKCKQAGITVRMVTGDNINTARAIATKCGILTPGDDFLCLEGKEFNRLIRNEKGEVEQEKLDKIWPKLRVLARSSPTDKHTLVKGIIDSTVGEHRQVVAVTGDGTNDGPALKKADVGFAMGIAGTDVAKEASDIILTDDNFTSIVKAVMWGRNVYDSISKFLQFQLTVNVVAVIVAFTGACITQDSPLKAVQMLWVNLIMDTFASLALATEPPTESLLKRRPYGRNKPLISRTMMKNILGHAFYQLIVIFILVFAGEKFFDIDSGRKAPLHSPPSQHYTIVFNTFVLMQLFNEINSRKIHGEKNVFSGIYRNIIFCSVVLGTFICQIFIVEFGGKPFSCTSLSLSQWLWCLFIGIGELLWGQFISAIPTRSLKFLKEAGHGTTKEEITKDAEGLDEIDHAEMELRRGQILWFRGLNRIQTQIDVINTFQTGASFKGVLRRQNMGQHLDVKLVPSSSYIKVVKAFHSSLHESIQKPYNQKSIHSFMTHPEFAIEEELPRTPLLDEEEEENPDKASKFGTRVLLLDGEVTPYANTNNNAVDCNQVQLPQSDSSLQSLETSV

Compound in the first assay: CNC(=O)C1=CC=CC=C1NC2=NC(=NC=C2Cl)NC3=C(C=C(C=C3)N4CCOCC4)OC
The experiment in a line: log2 fold change, soluble protein after heating vs DMSO (PISA); higher = thermal stabilisation; K562 lysate, 10 uM; active = over 0.2 and 3.5 SD of the protein, either way, in both replicates (recomputed). A digest of the protocol: (§1)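 Pellets of K562 cells were dounce-homogenised in PBS pH 7.4 with 1 mM MgCl2, and the crude extract was held at 1 mg/mL protein for a 30 min treatment with 10 μM compound. Aliquots were heated for 3 min over 48°C-58°C and pooled before NP-40 was added to 0.5% at 4°C. The supernatant from 21,000xg for 90 min was quantified by TMTpro 16plex LC-MS/MS with channel sums equalised. Values are reported from duplicates as log-two fold change in thermal stability relative to solvent controls.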
On to CARD9 (UniProt Q9H257), for which the log2 fold change is 0.043.
On the same count and under the same terms, next, ATG13 isoform 2 (UniProt O75143): 0.013.
The same measure, in the same setting: to CCDC25 (UniProt Q86WR0) belongs -0.012; to CCPG1 isoform 5 (UniProt Q9ULG6), 0.028.
As for BRAF (UniProt P15056), the log2 fold change is 0.016.
The same measure, in the same setting: to CALB2 (UniProt P22676) belongs -0.028; to CES2 isoform 4 (UniProt O00748), 0.09.
On the same count and under the same terms, next, CCDC47 (UniProt Q96A33): -0.015; CCNB2 (UniProt O95067): 0.028; ATP2B4 (UniProt P23634): -0.006.
The same measure, in the same setting: next, CDKN1C (UniProt P49918): 0.025; ATAD3B (UniProt Q5T9A4): -0.029; CEP76 (UniProt Q8TAP6): 0.03.
On to CDK13 (UniProt Q14004), for which the log2 fold change was -0.044.
The same measure, in the same setting: to C2CD5 isoform 3 (UniProt Q86YS7) belongs -0.003; to CDAN1 (UniProt Q8IWY9), 0.049.
Still for that read-out and setting: next, ATRIP (UniProt Q8WXE1): -0.074.
Still for that read-out and setting: next, CAMK2G isoform 8 (UniProt Q13555): 0.223.
Regarding CDC16 (UniProt Q13042), the log2 fold change was 0.002.
Same read-out and setting: to CDC7 (UniProt O00311) belongs 0.077.
Still for that read-out and setting: to BNIP1 (UniProt Q12981) belongs 0.055.
Still for that read-out and setting: to CAD (UniProt P27708) belongs 0.01.
Turning to CFDP1 (UniProt Q9UEE9), the log2 fold change is 0.042.
C15orf41 (UniProt Q9Y2V0): the log2 fold change is 0.039.
Still for that read-out and setting: next, CDC123 (UniProt O75794): 0.009.
For BMS1 (UniProt Q14692), the log2 fold change is 0.042.
Same read-out and setting: to CCNA2 (UniProt P20248) belongs -0.002.
The same measure, in the same setting: to ATE1 isoform 2 (UniProt O95260) belongs 0.036.
The same measure, in the same setting: next, BPHL (UniProt Q86WA6): -0.048.
For the target ATR (UniProt Q13535), the log2 fold change is 0.029.
Same read-out and setting: to BORCS5 (UniProt Q969J3) belongs -0.001; to CCNYL1 (UniProt Q8N7R7), 0.061; to CBFA2T3 (UniProt O75081), 0.028.
On the same count and under the same terms, to ATG7 (UniProt O95352) belongs 0.001; to CAMKK2 (UniProt Q96RR4), 0.277 (active); to C19orf54 (UniProt Q5BKX5), 0.048.
The same measure, in the same setting: to ATXN2 (UniProt Q99700) belongs 0.016; to CASP3 (UniProt P42574), 0.066.
Turning to CAMKK1 isoform 2 (UniProt Q8N5S9), the log2 fold change was 0.305 (active).

Compound in another assay: CNC(=O)c1ccc(Nc2ncc(C(F)(F)F)c(NCc3nccnc3N(C)S(C)(=O)=O)n2)cc1 [defactinib]
The assay is described as above. Summed up: as §1
Consider CARD9 (UniProt Q9H257), for which the log2 fold change is 0.05.
With ATG13 isoform 2 (UniProt O75143), the log2 fold change is 0.03.
Still for that read-out and setting: next, CCDC25 (UniProt Q86WR0): -0.025; CCPG1 isoform 5 (UniProt Q9ULG6): -0.03; BRAF (UniProt P15056): 0.067.
Same read-out and setting: to CALB2 (UniProt P22676) belongs -0.062; to CES2 isoform 4 (UniProt O00748), -0.111; to CCDC47 (UniProt Q96A33), 0.004.
As to CCNB2 (UniProt O95067), the log2 fold change was -0.044.
Still for that read-out and setting: next, ATP2B4 (UniProt P23634): -0.043; CDKN1C (UniProt P49918): -0.186; ATAD3B (UniProt Q5T9A4): 0.046.
On the same count and under the same terms, to CEP76 (UniProt Q8TAP6) belongs 0.084; to CDK13 (UniProt Q14004), 0.139.
Same read-out and setting: to C2CD5 isoform 3 (UniProt Q86YS7) belongs -0.002; to CDAN1 (UniProt Q8IWY9), 0.039; to ATRIP (UniProt Q8WXE1), -0.114.
In the case of CAMK2G isoform 8 (UniProt Q13555), the log2 fold change is 0.006.
Same read-out and setting: next, CDC16 (UniProt Q13042): -0.024; CDC7 (UniProt O00311): 0.007; BNIP1 (UniProt Q12981): 0.
CAD (UniProt P27708): the log2 fold change is -0.022.
Still for that read-out and setting: to CFDP1 (UniProt Q9UEE9) belongs -0.01; to C15orf41 (UniProt Q9Y2V0), -0.13.
Still for that read-out and setting: next, CDC123 (UniProt O75794): 0.007.
Same read-out and setting: next, BMS1 (UniProt Q14692): 0.053.
On to CCNA2 (UniProt P20248), for which the log2 fold change is 0.037.
On the same count and under the same terms, to ATE1 isoform 2 (UniProt O95260) belongs 0; to BPHL (UniProt Q86WA6), 0.036; to ATR (UniProt Q13535), -0.07.
Same read-out and setting: to BORCS5 (UniProt Q969J3) belongs 0.067.
Consider CCNYL1 (UniProt Q8N7R7), for which the log2 fold change was 0.024.
The same measure, in the same setting: to CBFA2T3 (UniProt O75081) belongs 0.004.
Take ATG7 (UniProt O95352): the log2 fold change was 0.012.
In the case of CAMKK2 (UniProt Q96RR4), the log2 fold change was 0.059.
C19orf54 (UniProt Q5BKX5): the log2 fold change was -0.039.
The same measure, in the same setting: next, ATXN2 (UniProt Q99700): -0.019; CASP3 (UniProt P42574): 0.008; CAMKK1 isoform 2 (UniProt Q8N5S9): 0.051.
